# In PubChem BioAssay (NCATS):
# Records with an inconclusive call do not appear. Entries that show only a call come without a potency. Values without a mark were called inactive. Activity calls are given as the source filed them. Calls come from the whole dose curve; as a rule, active = well fitted curve in the direction sought with a large enough effect; inconclusive = small, poorly fitted or top-dose-only effect, or another doubt; inactive = no such curve, though single readings can be large; an effect the other way counts as inactive or inconclusive.
# What was measured:
# [1] = qHTS of pediatric cancer cell lines to identify multiple opportunities for drug repurposing: Primary screen for Saos-2 cells (AID 1347097); note: nearly all actives have a fitted effect of over 40% in size; note: potency is the fitted concentration of half-maximal effect
# Procedure, shortened: (§1)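 500-1,000 cells/well; 5 h pre-incubation 37 °C/5% CO2; compound pinned; 48 h; CellTiter-Glo, 15 min RT; luminescence. MIPE 11-pt from 0.78 nM, NPC 8-pt from 0.59 nM final. Bortezomib 2.3 µM final as positive control.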
# [2] = qHTS of pediatric cancer cell lines to identify multiple opportunities for drug repurposing: Primary screen for SK-N-SH cells (AID 1347098); note: nearly all actives have a fitted effect of over 65% in size; note: potency is the fitted concentration of half-maximal effect;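 for activity change, negative = cytotoxic: DMSO served as neutral control and bortezomib at 2.3 µM as positive control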
# Procedure, shortened: (§2)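 Cells (500-1,000/well) rested 5 h, then received compounds for 48 h; metabolically active cells were measured by CellTiter-Glo luminescence. Final concentrations spanned up to 46 µM (MIPE, 11-point) or 0.59 nM-46 µM (NPC, 8-point) in primary screens, 11-point in follow-ups.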
# [3] = qHTS of pediatric cancer cell lines to identify multiple opportunities for drug repurposing: Primary screen for NB1643 cells (AID 1347099); note: nearly all actives have a fitted effect of over 50% in size
# Procedure, shortened: as §1
# [4] = qHTS of pediatric cancer cell lines to identify multiple opportunities for drug repurposing: Primary screen for LAN-5 cells (AID 1347100)
# Procedure, shortened: (§3)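 Cells (500-1,000/well) in growth media were settled 5 h at 37 degrees C, then given compounds for 48 h. Viability was read as CellTiter-Glo luminescence. Primary runs used MIPE at 11 points (0.78 nM-46 µM) and NPC at 8 points (0.59 nM-46 µM); follow-ups used 11 points.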
# [5] = qHTS of pediatric cancer cell lines to identify multiple opportunities for drug repurposing: Primary screen for BT-12 cells (AID 1347101); note: nearly all actives have a fitted effect of over 25% in size
# Procedure, shortened: as §2
# [6] = qHTS of pediatric cancer cell lines to identify multiple opportunities for drug repurposing: Primary screen for OHS-50 cells (AID 1347103); note: nearly all actives have a fitted effect of over 40% in size; note: potency is the fitted concentration of half-maximal effect
# Procedure, shortened: as §2
# [7] = qHTS of pediatric cancer cell lines to identify multiple opportunities for drug repurposing: Primary screen for RD cells (AID 1347104); note: nearly all actives have a fitted effect of over 55% in size
# Procedure, shortened: as §1
# [8] = qHTS of pediatric cancer cell lines to identify multiple opportunities for drug repurposing: Primary screen for MG 63 (6-TG R) cells (AID 1347105); note: nearly all actives have a fitted effect of over 50% in size
# Procedure, shortened: as §1
# [9] = qHTS of pediatric cancer cell lines to identify multiple opportunities for drug repurposing: Primary screen for control Hh wild type fibroblast cells (AID 1347106);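 note: series mostly up to about 46 µM; a drop in luminescence marks cytotoxicity and a rise apparent proliferation; nearly all actives have a fitted effect of over 55% in size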
# Procedure, shortened: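 Viability after 48 h compound treatment at 37C, 500-1,000 cells/well, read as ATP luminescence with CellTiter-Glo. Primary screens used 11-point (MIPE, 0.78 nM-46 µM) or 8-point (NPC, 0.59 nM-46 µM) final concentrations; follow-up screens used 11-point dilutions.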
# [10] = qHTS of pediatric cancer cell lines to identify multiple opportunities for drug repurposing: Primary screen for Rh18 cells (AID 1347102); note: nearly all actives have a fitted effect of over 65% in size
# Procedure, shortened: as §3
compound,measurement,setting,value
Cc1cc(O)cc2c1O[C@](C)(CCC[C@H](C)CCC[C@H](C)CCCC(C)C)CC2,Potency,[1],inactive
same,Potency,[2],inactive
same,Potency,[3],inactive
same,Potency,[4],inactive
same,Potency,[5],inactive
same,Potency,[6],inactive
same,Potency,[7],inactive
same,Potency,[8],inactive
same,outcome,[9],inactive
CC[C@@]1(c2ccccc2)NC(=O)N(C)C1=O,Potency,[1],inactive
same,Potency,[2],inactive
same,Potency,[3],inactive
same,Potency,[4],inactive
same,Potency,[5],inactive
same,Potency,[10],inactive
same,Potency,[7],inactive
same,Potency,[8],inactive
same,outcome,[9],inactive
NCCNCCNCCN,Potency,[1],inactive
same,Potency,[2],inactive
same,Potency,[3],inactive
same,Potency,[4],inactive
same,Potency,[5],inactive
same,Potency,[6],inactive
same,Potency,[7],inactive
same,Potency,[8],inactive
same,outcome,[9],inactive
CC(C)(C)C(=O)NCCCC(=O)O,Potency,[1],inactive
same,Potency,[2],inactive
same,Potency,[3],inactive
same,Potency,[4],inactive
same,Potency,[5],inactive
same,Potency,[7],inactive
same,Potency,[8],inactive
same,outcome,[9],inactive
C[C@H](N)[C@H](O)c1cccc(O)c1,Potency,[1],inactive
same,Potency,[2],inactive
same,Potency,[3],inactive
same,Potency,[4],inactive
same,Potency,[5],inactive
same,Potency,[10],inactive
same,Potency,[7],inactive
same,Potency,[8],inactive
same,outcome,[9],inactive
OCC(O)CN1CCN(c2ccccc2)CC1 (stereo not drawn),Potency,[1],inactive
same,Potency,[2],inactive
same,Potency,[3],inactive
same,Potency,[4],inactive
same,Potency,[5],inactive
same,Potency,[10],inactive
same,Potency,[6],inactive
same,Potency,[7],inactive
same,Potency,[8],inactive
same,outcome,[9],inactive
CNC(=O)Oc1ccc2c(c1)[C@]1(C)CCN(C)[C@@H]1N2C,Potency,[1],inactive
same,Potency,[2],inactive
same,Potency,[3],inactive
same,Potency,[4],inactive
same,Potency,[5],inactive
same,Potency,[10],inactive
same,Potency,[7],inactive
same,Potency,[8],inactive
same,outcome,[9],inactive
Nc1ccc(S(=O)(=O)Nc2ccc(Cl)nn2)cc1,Potency,[1],inactive
same,Potency,[2],inactive
same,Potency,[3],inactive
same,Potency,[4],inactive
same,Potency,[5],inactive
same,Potency,[10],inactive
same,Potency,[7],inactive
same,Potency,[8],inactive
same,outcome,[9],inactive
CC1(C)CO[C@@H](CC(=O)O)CN1,Potency,[1],inactive
same,Potency,[2],inactive
same,Potency,[3],inactive
same,Potency,[4],inactive
same,Potency,[5],inactive
same,Potency,[10],inactive
same,Potency,[6],inactive
same,Potency,[7],inactive
same,Potency,[8],inactive
same,outcome,[9],inactive
CC(C)C(=O)c1c(C(C)C)nn2ccccc12,Potency,[1],inactive
same,Potency,[2],inactive
same,Potency,[3],inactive
same,Potency,[4],inactive
same,Potency,[5],inactive
same,Potency,[10],inactive
same,Potency,[7],inactive
same,Potency,[8],inactive
same,outcome,[9],inactive
CC(C)(C(=O)O)c1ccc(C(O)CCCN2CCC(C(O)(c3ccccc3)c3ccccc3)CC2)cc1 (stereo not drawn),Potency,[1],inactive
same,Potency,[2],inactive
same,Potency,[3],inactive
same,Potency,[4],inactive
same,Potency,[5],inactive
same,Potency,[10],inactive
same,Potency,[6],inactive
same,Potency,[7],inactive
same,Potency,[8],inactive
same,outcome,[9],inactive
CC(C)(C)C(=O)C(Oc1ccc(Cl)cc1)n1ccnc1 (stereo not drawn),Potency,[1],inactive
same,Potency,[2],24.4 µM (active)
same,Potency,[3],inactive
same,Potency,[4],inactive
same,Potency,[5],inactive
same,Potency,[10],inactive
same,Potency,[6],inactive
same,Potency,[7],inactive
same,Potency,[8],inactive
same,outcome,[9],inactive
NC(CSCC(=O)O)C(=O)O (stereo not drawn),Potency,[1],inactive
same,Potency,[2],inactive
same,Potency,[3],inactive
same,Potency,[4],inactive
same,Potency,[5],inactive
same,Potency,[10],inactive
same,Potency,[7],inactive
same,Potency,[8],inactive
same,outcome,[9],inactive
O=C(O)[C@H](O)c1ccccc1,Potency,[1],inactive
same,Potency,[2],inactive
same,Potency,[3],inactive
same,Potency,[4],inactive
same,Potency,[5],inactive
same,Potency,[7],inactive
same,Potency,[8],inactive
same,outcome,[9],inactive
C#CCN(C)Cc1ccccc1,Potency,[1],inactive
same,Potency,[2],inactive
same,Potency,[3],inactive
same,Potency,[4],inactive
same,Potency,[5],inactive
same,Potency,[10],inactive
same,Potency,[6],inactive
same,Potency,[7],inactive
same,Potency,[8],inactive
same,outcome,[9],inactive
O=C1NC(=O)[C@@]2(CCOc3ccc(F)cc32)N1,Potency,[1],inactive
same,Potency,[2],inactive
same,Potency,[3],inactive
same,Potency,[4],inactive
same,Potency,[5],inactive
same,Potency,[6],inactive
same,Potency,[7],inactive
same,Potency,[8],inactive
same,outcome,[9],inactive
[O-][n+]1cccc(CO)c1,Potency,[1],inactive
same,Potency,[2],inactive
same,Potency,[3],inactive
same,Potency,[4],inactive
same,Potency,[5],inactive
same,Potency,[10],inactive
same,Potency,[6],inactive
same,Potency,[7],inactive
same,Potency,[8],inactive
same,outcome,[9],inactive
C/C(=C(\CCOP(=O)(O)O)SC(=O)c1ccccc1)N(C=O)Cc1cnc(C)nc1N,"activity change, negative = cytotoxic",[1],-7.29% [at 4.84 µM]
same,"activity change, negative = cytotoxic",[2],-2.92% [at 6 µM]
same,"activity change, negative = cytotoxic",[3],16.8% [at 4.84 µM]
same,"activity change, negative = cytotoxic",[4],5.99% [at 4.84 µM]
same,"activity change, negative = cytotoxic",[5],9.87% [at 6.03 µM]
same,"activity change, negative = cytotoxic",[10],28.8% [at 4.84 µM]
same,"activity change, negative = cytotoxic",[6],12% [at 6.18 µM]
same,"activity change, negative = cytotoxic",[7],3.8% [at 4.84 µM]
same,"activity change, negative = cytotoxic",[8],-1.82% [at 4.84 µM]
same,"activity change, negative = cytotoxic",[9],4.64% [at 4.84 µM]
CN(N=O)C(=O)N[C@@H]1[C@@H](O)[C@H](O)[C@@H](CO)O[C@@H]1O,Potency,[1],inactive
same,Potency,[2],inactive
same,Potency,[4],inactive
same,Potency,[5],inactive
same,Potency,[10],inactive
same,Potency,[6],inactive
same,Potency,[7],inactive
same,Potency,[8],inactive
same,outcome,[9],inactive
[Cl][In]([Cl])[Cl],Potency,[1],8.63 µM (active)
same,Potency,[2],inactive
same,Potency,[3],inactive
same,Potency,[10],inactive
same,Potency,[6],25.2 µM (active)
same,Potency,[8],inactive
same,outcome,[9],inactive
CC1(C)OC(=O)NC1=O,Potency,[1],inactive
same,Potency,[2],inactive
same,Potency,[3],inactive
same,Potency,[5],inactive
same,Potency,[10],inactive
same,Potency,[6],inactive
same,Potency,[7],inactive
same,Potency,[8],inactive
same,outcome,[9],inactive
CC1=C(CC(=O)O)c2cc(F)ccc2/C1=C\c1ccc(S(C)=O)cc1 (stereo not drawn),Potency,[1],inactive
same,Potency,[2],inactive
same,Potency,[3],inactive
same,Potency,[4],inactive
same,Potency,[6],inactive
same,Potency,[7],inactive
same,Potency,[8],inactive
same,outcome,[9],inactive
CCOC(=O)c1ccc(O)cc1,Potency,[1],inactive
same,Potency,[2],inactive
same,Potency,[3],inactive
same,Potency,[10],inactive
same,Potency,[6],inactive
same,Potency,[7],inactive
same,Potency,[8],inactive
same,outcome,[9],inactive
